# Only a selection was taken, and hits are over-represented in it overall.
# FBPA Giardia inh: inhibitors of Giardia lamblia fructose-1,6-bisphosphate aldolase; purified Giardia FBPA; AID 2451; A8B2U2; actives 0.71% (n = 290,000); Potency, µM (highest dose often 59.6 µM), for inactives: at the top dose activity, negative = inhibition, hits mostly inhibitors; further: potency means the concentration at half of the fitted maximal effect; on the % scale 0 is the no-effect control and ±100 the full control effect; nearly all actives have a fitted effect of over 55% in size
# Target sequence (A8B2U2 whole entry, looked up): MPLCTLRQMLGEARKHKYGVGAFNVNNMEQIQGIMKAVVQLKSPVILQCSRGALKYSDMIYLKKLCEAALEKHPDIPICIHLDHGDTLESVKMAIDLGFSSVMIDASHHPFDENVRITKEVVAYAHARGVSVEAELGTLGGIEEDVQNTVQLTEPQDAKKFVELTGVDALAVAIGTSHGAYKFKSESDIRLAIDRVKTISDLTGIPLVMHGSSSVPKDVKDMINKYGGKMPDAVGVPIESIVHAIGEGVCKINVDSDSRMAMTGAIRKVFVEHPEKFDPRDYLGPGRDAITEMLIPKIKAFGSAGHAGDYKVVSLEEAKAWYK
#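 Giardia FBPA (40 nM reagent) was preincubated 10 min at RT with compound (up to 57.5 uM final), then substrate plus GAPDH/TPI/NAD/arsenate coupling system with diaphorase/resazurin was added; resorufin fluorescence (525/598 nm) was read after 20 min.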
# Cycloheximide cs: counter-screen for Shiga toxin inhibitors: cycloheximide protein synthesis inhibition | AID 2314 | max response, % | actives 12% (n = 300,000) | cell reporter, cycloheximide protein synthesis inhibition counterscreen; in the data active means max response mostly above about 13%, no sharp cut-off; inactive means mostly below about 14%; further: read at 38.3 µM for the half of the compounds with a filed dose; 0% is about no effect
# LmPK inhibitor: inhibitors of Leishmania mexicana pyruvate kinase; AID 1721; Q27686; Potency, µM (doses to about 57.5 µM), for the others: at the top dose activity change, negative = inhibition, usual class: inhibitors; actives 0.37% (n = 290,000); purified LmPK, Kinase-Glo ATP luminescence, 1 h; further: potency means the concentration at half of the fitted maximal effect; on the % scale 0 is the no-effect control and ±100 the full control effect
#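 Purified LmPK (0.1 nM) with 0.5 mM PEP and 0.1 mM ADP in imidazole buffer pH 7.2 with MgCl2/KCl, 1 h at room temperature. ATP formed was read by luciferase luminescence and normalized to no-enzyme and uninhibited controls.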
# Shiga toxin inh: blocks Shiga toxin action in Vero cells | Vero cells, Shiga toxin protein synthesis inhibition reporter | inhibition, % at 38.7 µM | actives 9.2% (n = 290,000) | AID 2315; in the data active means inhibition mostly above about 28%, no sharp cut-off; inactive means mostly below about 43%; further: 0% is about no effect
# TbPYK inhibitor: T. brucei pyruvate kinase inhibition. Q57TT1. TbPYK enzyme, Kinase-Glo Plus ATP luminescence, 45 min. Potency, µM (top dose mostly 76.8 µM), for inactives: top-dose activity, negative = inhibition, most hits filed as inhibitors. actives 0.12% (n = 410,000); further: potency means the concentration at half of the fitted maximal effect; on the % scale 0 is the no-effect control and ±100 the full control effect; nearly all actives have a fitted effect of over 50% in size
#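 TbPYK + substrate in 50 mM TEA pH 7.2, 100 mM KCl, 10 mM MgCl2, 0.05% BSA, 0.01% Tween-20; cpd pinned; ADP 130 uM final; 45 min RT; Kinase-Glo Plus 10 min; luminescence endpoint.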
# RE007 growth inh: less growth of the S. pombe RE007 Vpr strain | Potency, µM (highest dose often 92.2 µM), inactives show at the highest dose activity change, negative = less growth, most hits filed as inhibitors | actives 0.21% (n = 360,000) | S. pombe RE007 Vpr strain, BacTiter-Glo ATP luminescence, 24 h; active means well fitted falling curve with a large enough effect; inconclusive means small, poorly fitted or top-dose-only effect; inactive means no such curve, though single readings can be large or run the other way; further: potency means the concentration at half of the fitted maximal effect; on the % scale 0 is the no-effect control and ±100 the full control effect; nearly all actives have a fitted effect of over 50% in size
#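 Fission yeast strain RE007, carrying one chromosomally integrated HIV-1 vpr copy, was seeded at OD 0.01 in PMG+AL medium with 23 nL pinned compound. After 24 h at 30 °C and 99% humidity, viability was read by BacTiter-Glo luminescence.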
# * marks the source's active call; other numbers are inactive results; ? = inconclusive; . = not tested or not shown; [ ] = dose if it differs, or a comment. Unless noted, the call rests on the fitted dose curve; in most records, active means well fitted curve in the direction sought with a large enough effect; inconclusive means small, poorly fitted or top-dose-only effect, or another doubt; inactive means no such curve, though single readings can be large; an effect the other way counts as inactive or inconclusive.
SMILES,FBPA Giardia inh,Cycloheximide cs,LmPK inhibitor,Shiga toxin inh,TbPYK inhibitor,RE007 growth inh
COc1cccc(-c2noc(C3CCCN(C(=O)c4cccc(F)c4)C3)n2)c1 (stereo not given),2.6%,34.7*,-2.9%,45.4*,3.0%,-6.2%
Cc1cccc(NC(=O)c2cc3ccccc3oc2=O)c1,6.6%,41.2*,-9.9%,.,0.4%,0.1%
CC(C)(C)C(=O)Nc1nc2c(s1)COc1ccccc1-2,-9.6%,19.5*,3.5%,46.0*,-7.3%,-12.2%
COc1ccc(C(=O)/C(=C/N(C)C)S(=O)(=O)c2ccccc2)cc1,6.3%,27.3*,-6.4%,60.9*,3.0%,2.7%
COc1cc(OC)cc(C(=O)Nc2nc3ccccc3[nH]2)c1,3.2%,58.7*,-1.8%,128.6*,-2.5%,-23.2%
Cc1ccc(-n2c(C)cc(/C=C3/SC(=O)N(CC(=O)N4CCOCC4)C3=O)c2C)nc1,-18.5%,5.5,-10.8%,15.1,-0.7%,-1.6%
Cc1ccc(C(=O)Nc2ccc3ncccc3c2)cc1,-1.9%,13.8*,-18.9%,19.1,-3.8%,-8.5%
O=C(Cn1cc(C(=O)C2CC2)c2ccccc21)NC1CCCC1,3.7%,15.6,-2.2%,-6.1,-9.4%,24.6%
CCC(=NNC(=O)c1ccc2c(c1)nc(C)n2CC)c1cc(F)ccc1O,.,.,.,.,1.0%,-10.8%
COc1ccc2c(c1)C(=O)[C@H](OC(=O)NS(=O)(=O)c1ccc(C)cc1)[C@@H](c1ccc(OC)c(Br)c1)O2,4.0%,.,.,.,.,.
COC(=O)c1ccccc1NC1=C/C(=N\S(=O)(=O)c2cccs2)c2ccccc2C1=O,?,27.8*,17.8µM*,40.8,-4.8%,-28.8%
COc1ccccc1C(=O)Nc1nnc(S(=O)(=O)N(C)c2ccc(Cl)cc2)s1,.,.,.,.,0.0%,.
O=C(c1ccc2c(c1)OCO2)C1CCCN(C(=O)c2cnn(Cc3ccccc3)c2)C1 (stereo not given),4.0%,21.2*,0.1%,37.7*,-1.3%,2.9%
Nc1nnc(CC(=O)N/N=C/c2ccccc2OCc2ccccc2F)s1,0.6%,-2.0,3.9%,-2.2,7.1%,-18.5%
O=C(CC1N=C2c3ccccc3N=C(SCc3ccc(F)cc3)N2C1=O)NCc1ccco1 (stereo not given),11.4%,32.7*,0.6%,30.3*,-7.2%,8.5%
O=c1n(Cc2ccccc2Cl)c2ccccc2c2nc(-c3ccccc3)nn12,.,.,.,.,2.0%,.
C=CCn1c(O)c(/C(C)=N/NC(=S)Nc2ccccc2)c(=O)[nH]c1=O,?,27.0*,3.8%,59.9*,-33.1%,-4.6%
Cn1c(=O)c2cc(C(=O)Nc3cccc(C#N)c3)sc2c2ccccc21,.,.,.,.,-19.3%,.
O=C(NCc1cccnc1)/C(=N\O)c1ccccc1,0.4%,-6.6,1.9%,-4.8,2.4%,-0.9%
O=C(CCSc1ccccc1)Nc1nc2c(s1)COc1ccccc1-2,-9.5%,-0.9,-4.7%,12.2,-13.8%,14.5%
CCCOc1ccc(-c2csc3nc[nH]c(=O)c23)cc1,-3.2%,40.5*,-0.1%,46.7*,-10.4%,4.5%
CCCCCCC1CCC(c2nc(-c3ccncc3)no2)CC1 (stereo not given),-0.4%,-3.8,0.8%,-8.5,2.9%,0.5%
N#C/C(=C\c1c[nH]c2ccccc12)C(=O)c1ccc(O)c(O)c1,-10.5%,.,.,.,.,.
COc1cc(NC(=O)CC2C(=O)N(c3cccc(C)c3)C(=O)N2Cc2ccc(F)cc2)cc(OC)c1 (stereo not given),.,.,.,.,4.9%,.
O=C(O)CSc1nc2sc3c(c2c(=O)n1Cc1ccccc1)CCCCC3,2.4%,26.4*,3.3%,39.9*,1.8%,-9.1%
SMILES,FBPA Giardia inh,Cycloheximide cs,LmPK inhibitor,Shiga toxin inh,TbPYK inhibitor,RE007 growth inh
Cc1cc(F)ccc1NC(=O)CCS(=O)(=O)c1cccc2nsnc12,.,.,.,.,4.6%,.
Cc1cc(C)n(-c2cc(-n3nc(C)cc3C)ncn2)n1,-1.1%,7.7,-1.1%,-2.9,-16.1%,-4.2%
O=C(Nc1nc(-c2ccccn2)cs1)C12CC3CC(CC(O)(C3)C1)C2,?,33.5*,2.1%,90.7*,-12.2%,-3.1%
Cc1cccc(C)c1OCc1cc(C(=O)N2CC3C[C@@H]4CC2C[C@H](C3)C4)no1,.,65.4*,-8.1%,96.4*,1.8%,-3.4%
COC(=O)C/C=C/[C@@H](C)[C@H](NC(=O)OCC(Cl)(Cl)Cl)c1ccc2ccccc2c1,-4.1%,.,.,.,.,.
N#CCC(=O)Nc1ccc(C(=O)OCC(=O)c2ccc3c(c2)OCO3)cc1,.,.,.,.,-3.6%,-2.2%
COc1cc(NC(=O)c2cc(Cl)c(OC)c(Cl)c2)ccc1NC(=O)c1cc2ccccc2o1,.,.,.,.,1.9%,.
